Source: PubChem (several laboratories)
Calb FLC: affects C. albicans growth with fluconazole | growth inhibition, % (no concentration beside the values) | actives 0.57% (n = 300,000) | C. albicans CaCi-2 (fluconazole-resistant clinical isolate) + fluconazole, Alamar Blue growth, 48 h | AID 1979;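 active means growth inhibition above about 58% in most replicates, limit read from the data, passing the limit was not always enough; inconclusive means exactly half the replicates above a set limit; inactive means most replicates below a set limit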;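 further: all wells also contain fluconazole at 8 µg/ml as a sub-toxic cotreatment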
Beta apoptosis: blocks beta cell apoptosis; INS-1E cytokine-induced death, ATP luminescence, 48 h; percent of positive-control rescue, neutral wells zero; protection from apoptosis, % (concentration not given with the values); actives 0.8% (n = 300,000);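 active means Every replicate reaches about 75%, or at least half do and their mean reaches it too, limit read from the data; inconclusive means At least half of replicates reach the limit but their mean does not; inactive means Under half of replicates reach the limit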;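 further: higher means more ATP so stronger rescue from cytokine killing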
Mdm2-MdmX inh: human Mdm2/MdmX binding inhibition; O15151+Q00987; SaOS-2 split-luciferase Mdm2/MdmX complementation, luminescence; inhibition, % at 8 µM; actives 3% (n = 330,000); AID 485346;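 active means inhibition of at least 50% at 8 µM in the primary screen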
PP5 inh: PP5 (human) phosphatase inhibition; inhibition, % at 6.7 µM; actives 0.18% (n = 320,000); purified PP5c, OMFP substrate fluorescence; AID 1987;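 active means inhibition above the campaign's mean inhibition across all tested compounds plus 3 SD, cut at about 9.5% in these data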
PP1 counter: counter-screen for PP5 inhibitors: inhibitors of human PP1-alpha; AID 2235; P62136; inhibition, % at 6.7 µM; purified PP1alpha, OMFP fluorescence; actives 0.9% (n = 320,000);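 active means inhibition above the mean inhibition of all tested compounds plus 3 SD, computed separately for each screening campaign, cut at about 15% in these data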
Target sequence (P62136 whole entry, looked up): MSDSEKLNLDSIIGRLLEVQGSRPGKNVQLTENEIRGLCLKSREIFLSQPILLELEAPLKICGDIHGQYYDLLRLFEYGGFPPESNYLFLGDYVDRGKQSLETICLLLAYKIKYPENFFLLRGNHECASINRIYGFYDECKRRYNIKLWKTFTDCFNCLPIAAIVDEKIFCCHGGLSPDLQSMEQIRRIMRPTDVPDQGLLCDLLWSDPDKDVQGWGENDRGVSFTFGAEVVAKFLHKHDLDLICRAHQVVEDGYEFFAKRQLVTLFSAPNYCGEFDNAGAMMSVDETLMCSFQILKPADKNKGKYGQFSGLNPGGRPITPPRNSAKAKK
CSC inhib: blocks cancer stem cells. cancer stem cell-like cells viability, luminescence. actives 1.1% (n = 300,000). inhibition, % at 7.5 µM; in the data active means inhibition above about 75%; inconclusive means no clear call, values can overlap the other calls; tested in HMLE shEcad cells
Mdm2 MdmX conf: human Mdm2/MdmX binding inhibition, confirmed; shares compounds with Mdm2-MdmX inh; luminescent assay; inhibition, % at 8 µM; actives 55% (n = 10,000); in the data active means inhibition above about 40%
FLuc counter: counter-screen for Mdm2/MdmX inhibitors: full-length luciferase; shares compounds with Mdm2-MdmX inh; AID 504607; inhibition, % at 8 µM; actives 77% (n = 6,200); SaOS-2 full-length luciferase counterscreen, luminescence;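 active means mean inhibition at 8 µM reaching about 37%, which flags the compound as non-specific, limit read from the data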;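 further: p53-null SaOS-2 cells with luciferase driven by a doxycycline-inducible promoter; compound on cells about two nights before reading with doxycycline added after day one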
Large screens that a line does not name were inactive (follow-up assays come after a bar, where shown). Only some compounds are listed: those with a hit (about 4.9% of all), similar ones and a draw of the others.

Cc1cc(C(=O)Nc2c(C)nn(Cc3c(Cl)cccc3Cl)c2C)no1	none
COc1ccc(-c2nc(-c3ccc(NC(=O)c4ccc(Br)o4)cc3)no2)cc1OC	Mdm2-MdmX inh 78, CSC inhib 79 (no result: Beta apoptosis) | Mdm2 MdmX conf inactive
COc1ccc(CC(=O)Nc2ccc(OC)nc2)cc1	none
CC(=O)NCCNC(=O)C1CCCCN1S(=O)(=O)c1ccccc1 (stereo not drawn)	none
O=C1COc2ccc(C(=O)CSc3nc4ccccc4c(=O)n3-c3ccc(Cl)c(Cl)c3)cc2N1	Mdm2-MdmX inh 97.9 | Mdm2 MdmX conf inactive
Cc1ccc(S(=O)(=O)N2CCC(C(=O)OC(C)C(=O)N(C)c3ccccc3)CC2)cc1C (stereo not drawn)	none (no result: Calb FLC, CSC inhib)
Cc1ccc(C)c(-n2cc(CN3CCCN(C=O)CC3)c(-c3ccccc3)n2)c1	none
CCOc1ccc(-c2nc(N)ncc2Oc2ccc(OC)cc2)c(O)c1	none
COc1cccc(C(=O)Nc2cc(OC)ccc2NC(=O)c2ccco2)c1	none
CCN(CC)c1ccc2c(C)c(Cl)c(=O)oc2c1	none
COc1ccc(OCc2cccc(C(=O)NN)c2)cc1	none
O=C(CN1C(=O)/C(=C/c2ccccc2)SC1=S)N1CCN(CCc2ccccn2)CC1	Mdm2-MdmX inh 84 (no result: Calb FLC) | Mdm2 MdmX conf 54 | FLuc counter inactive
Nc1nonc1-n1nnc(C(=O)N/N=C/c2cc(Cl)ccc2O)c1CN1CCCCCC1	Calb FLC 101, Beta apoptosis 91, Mdm2-MdmX inh 68, PP1 counter 16, CSC inhib inconclusive | Mdm2 MdmX conf 56 | FLuc counter inactive
CC(=O)N1c2ccc(S(=O)(=O)NCCc3ccc(Cl)cc3)cc2CC1C (stereo not drawn)	none
COc1ccc(CN(C)C(=O)/C=C/c2ccc(S(=O)(=O)N3CCCCCC3)cc2)cc1	none (no result: Calb FLC, CSC inhib)
CNC(=O)N(C1=NCC(C)(C)S1)c1ccc(F)c(Cl)c1	Mdm2-MdmX inh 55.3 | Mdm2 MdmX conf inactive | FLuc counter 82.1
O=C(NCc1cccnc1)c1cc(S(=O)(=O)N2CCCCC2)ccc1Cl	none
O=C(CN(C(=O)c1ccc(Cl)cc1)C1CCCCC1)Nc1ccc(Cl)c([N+](=O)[O-])c1	Mdm2-MdmX inh 65 | Mdm2 MdmX conf 43 | FLuc counter 72
Cc1ccc(S(=O)(=O)Cc2ccc(C(=O)N3CCN(c4cccc(C)c4C)CC3)o2)cc1	none
CCn1c(CC(=O)Nc2ccc(C)c(Cl)c2)nnc1SCC(=O)Nc1nc(C)cs1	Mdm2-MdmX inh 63 | Mdm2 MdmX conf inactive
CC(C)(C)c1ccc(/C=N/Nc2cccc(C(=O)O)c2)cc1	Mdm2-MdmX inh 69.8 | Mdm2 MdmX conf 61.5 | FLuc counter 115.9
COc1ccc(Cl)c2sc(NC(=O)C3=COCCO3)nc12	Mdm2-MdmX inh 54 | Mdm2 MdmX conf inactive
CC(C)c1nc(SCC(=O)Nc2nc3c(s2)CCCC3)c2ccccc2n1	Mdm2-MdmX inh 85 | Mdm2 MdmX conf 64 | FLuc counter 45
Cc1ccc(S(=O)(=O)Nc2n[nH]nc2C(=O)NC2CCCCC2)cc1	Calb FLC inconclusive
COc1cc(NC(=O)Cc2nn(C)c(=O)c3ccccc23)cc(OC)c1	none (no result: Beta apoptosis)
Cc1ccc2nc(/C(C#N)=C\c3ccc([N+](=O)[O-])o3)[nH]c2c1	Beta apoptosis 102, Mdm2-MdmX inh 97 | Mdm2 MdmX conf 75 | FLuc counter inactive
CC(C)N(C(=O)Cn1c(=O)oc2ccccc21)c1ccccc1	none (no result: Beta apoptosis)
CCOc1ccc(OCC)c(-c2c(=O)n(OCc3ccc(C(C)(C)C)cc3)c3ccccc3[n+]2[O-])c1	none
CC1(C)CC(=O)C2=C(C1)N=C1c3ccccc3C(=O)C1C2c1ccc(Cl)cc1 (stereo not drawn)	Mdm2-MdmX inh 56.3 | Mdm2 MdmX conf inactive
CCC[C@@H](CN[C@@H](CNC)C(C)C)NCCCCc1ccccc1	Mdm2-MdmX inh 97.1 | Mdm2 MdmX conf 90.6 | FLuc counter inactive
OCCCn1c(C2CCCN2c2nc(-c3ccc(F)cc3)cs2)nc2cc(Cl)c(N3CCCCC3)cc21 (stereo not drawn)	Mdm2-MdmX inh 63 | Mdm2 MdmX conf inactive
O=C1c2ccccc2C(=O)C2OC12 (stereo not drawn)	Mdm2-MdmX inh 72.1 | Mdm2 MdmX conf inactive | FLuc counter 43.7
CCN(CC)c1ccc2c(c1)oc(=O)c1c(Cl)cc(=O)oc12	Mdm2-MdmX inh 98.9 | Mdm2 MdmX conf 99.5 | FLuc counter 56.6
CCOC(=O)/C(C#N)=C/c1cc(C)n(-c2ccccc2)c1C	Mdm2-MdmX inh 52.3 | Mdm2 MdmX conf 65.8 | FLuc counter 170.0
CC(=O)Nc1cccc(C(=O)/C=C/c2ccc(N(C)C)cc2)c1	none
CN(C)/C=C/C(=O)c1cc(N2CCOCC2)ccc1[N+](=O)[O-]	none
CCOC(=O)c1sc(NC(=O)c2cc(-c3ccc(C)cc3)nc3ccccc23)c(C#N)c1C	Mdm2-MdmX inh 76 | Mdm2 MdmX conf 92 | FLuc counter 50
C=CCn1c(SCC(=O)c2c(N)n(C)c(=O)n(C)c2=O)nnc1-c1ccoc1C	none (no result: Calb FLC, PP5 inh, PP1 counter)
CC(=O)Nc1ccc(SCC(=O)c2cc(C)n(-c3ccccc3F)c2C)cc1	Mdm2-MdmX inh 72, CSC inhib 87 | Mdm2 MdmX conf 82 | FLuc counter 73
CC1(C)C(c2ccco2)=[N+]([O-])C2(CCCCC2=O)N1O (stereo not drawn)	none
N/C(=N\OC(=O)CC(c1ccccc1)c1ccccc1)c1cccnc1	Mdm2-MdmX inh 88 | Mdm2 MdmX conf 64 | FLuc counter 100
C=CCc1cccc(CNc2nc3ccccc3n2CC)c1O	none (no result: CSC inhib)
O=C(COc1ccc(Cl)cc1Cl)NN1C(=O)C2C3C=CC(C3)C2C1=O (stereo not drawn)	none
COc1ccc(Cl)cc1NC(=O)CN(C)CC(=O)NC(C)c1ccccc1 (stereo not drawn)	none
CCOc1ccc(S(=O)(=O)Nc2cc(SCC(=O)O)c(O)c3ccccc23)cc1	none (no result: Beta apoptosis, Mdm2-MdmX inh, PP5 inh, PP1 counter, CSC inhib)
O=C(Nc1ccc(Br)cn1)c1cccc2ccccc12	Mdm2-MdmX inh 56 | Mdm2 MdmX conf 50 | FLuc counter 81
CCOc1ccc(-c2nn(-c3ccccc3)cc2/C=C2\SC(N)=NC2=O)cc1C	Mdm2-MdmX inh 67 | Mdm2 MdmX conf inactive
COc1ccc(NC(=O)C2CCN(S(=O)(=O)c3ccc4c(c3)NC(=O)CO4)CC2)cc1	none
COc1cc2c3nnc(-c4ccc(F)cc4)c-3cn(Cc3cccc(C)c3)c2cc1OC	Mdm2-MdmX inh 97 | Mdm2 MdmX conf 99 | FLuc counter 87
